Screens: PubChem BioAssay, National Center for Advancing Translational Sciences (NCATS)
The list is not random: actives were taken first. Their share in the collection is about 3.6%.
TGFb SMAD3 inh – inhibitors of TGF-b signaling; HepG2 CAGA-GFP TGF-b/SMAD3 reporter, GFP fluorescence, 18 h; TGF-beta stimulated, 500 pg/mL final; Potency, µM (top dose mostly 46.1 µM), without a hit: top-dose activity, negative = inhibition, most hits filed as inhibitors; 410,000 tested, 1.2% active; also: % is scaled to controls: 0 for no effect and ±100 for the full control effect; nearly all actives have a fitted effect of over 65% in size
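Smad-responsive CAGA-GFP expression was quantified in HEPG2 cells exposed to compounds and 500 pg/mL final TGF-beta for 18 h at 37 degrees C; unstimulated wells defined full inhibition.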
A549 tox – kills or reduces viability of A549 cells in Nrf2 counter-screen; A549 ARE-Fluc cells, CellTiter-Fluor viability, 18-24 h; AID 504648; Potency, µM (titrated, usually from 46 µM), for inactives: at the top dose activity change, negative = cytotoxicity, usual class: inhibitors; 390,000 tested, 0.16% active; also: % is scaled to controls: 0 for no effect and ±100 for the full control effect
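A549 ARE-Fluc cells in 5% FBS OPTI-MEM, 5000 cells/well, rested 2 h then exposed to compounds in concentration-response for 18-24 h at 37 °C. Viability by CellTiter-Fluor fluorescence (Ex 405/Em 525) after 30 min; luciferase luminescence (BugLite, 15 min, RT) read afterwards.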
Nrf2 block – inhibitors of Nrf2 signaling; A549 ARE-Fluc reporter, luciferase luminescence, 18-24 h; Potency, µM (doses to about 46 µM), for the others: at the highest dose activity change, negative = inhibition, usual class: inhibitors; 360,000 tested, 2.1% active; AID 504444; also: % is scaled to controls: 0 for no effect and ±100 for the full control effect; nearly all actives have a fitted effect of over 60% in size
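In this cell-based qHTS, ARE-driven firefly luciferase in A549 cells reports Nrf2 activity; the luminescent signal after BugLite lysis is the measured value, with a prior CellTiter-Fluor read for cell health.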
HepG2 viability – HepG2 cytotoxicity, counter-screen for TGF-b inhibitors; AID 588856; 410,000 tested, 0.76% active; HepG2 CAGA-GFP viability, ATP luminescence, 18 h; Potency, µM (doses to about 46.1 µM), without a hit: top-dose activity change, negative = cytotoxicity, hits mostly cytotoxic
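HepG2 CAGA-GFP cells (1000/well, DMEM with 1% FBS) received compound, then TGF-beta at 500 pg/mL final, and were incubated 18 hours at 37 degrees C. Viability was read by CellTiter-Glo luminescence. Media-only wells were set as complete cell-killing and DMSO as no toxicity.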
Nrf2 ARE act – activates Nrf2 signaling | Potency, µM (titrated, usually from 46.1 µM), for inactives: top-dose activation, usual class: activators | AREc32 ARE-luciferase reporter (MCF7-derived line), luminescence, 24 h | 410,000 tested, 0.31% active | AID 624171; also: % of control where 0% means no effect; nearly all actives have a fitted effect of over 65% in size
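Quantitative high-throughput format: AREc32 reporter cells, 1000 per well, received compound by pin transfer and were incubated 24 hr at 37 deg C, 5% CO2, before Steady-Glo luminescence detection.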
* hit, by the source's call. Calls follow the shape of the dose curve; as a rule, active = well fitted curve in the direction sought with a large enough effect; inconclusive = small, poorly fitted or top-dose-only effect, or another doubt; inactive = no such curve, though single readings can be large; an effect the other way counts as inactive or inconclusive. Potency is read from the fitted curve at half-maximal effect.

What do the screens show for `CC(=O)c1ccc(NS(=O)(=O)c2ccc(CC(C)C)cc2)cc1`?
TGFb SMAD3 inh: 16µM*; A549 tox: -9%; Nrf2 block: inconclusive; HepG2 viability: -92%; Nrf2 ARE act: 1%

How did O=C1Nc2cc(C(=O)NCCCN3CCCC3)ccc2S/C1=C/c1cccc(Cl)c1 do in these assays?
TGFb SMAD3 inh: inconclusive; HepG2 viability: 16µM*; Nrf2 ARE act: 0%

How did COc1cc(OC)cc(-c2cc3nc(C)c(CCC(=O)NC(C)CCc4ccco4)c(C)n3n2)c1 (configuration not stated) do in these assays?
TGFb SMAD3 inh: -8%; A549 tox: 1%; Nrf2 block: inconclusive; HepG2 viability: 4%; Nrf2 ARE act: 0%

Results for COc1ccccc1NS(=O)(=O)c1ccc2oc(SCc3ccc(F)cc3)nc2c1 ?
TGFb SMAD3 inh: 0%; A549 tox: -17%; Nrf2 block: 23µM*; HepG2 viability: -13%; Nrf2 ARE act: 3%

How did O=C(Nc1ccc(Nc2ccccc2)cc1)C(Cl)Cl do in these assays?
TGFb SMAD3 inh: 13µM*; A549 tox: -5%; Nrf2 block: -13%; HepG2 viability: -77%; Nrf2 ARE act: 1%

What do the screens show for `Cc1ccc(C)c(-n2c(SCC(N)=O)nnc2-c2ccccn2)c1`?
TGFb SMAD3 inh: -3%; A549 tox: -5%; Nrf2 block: 3%; HepG2 viability: 1%; Nrf2 ARE act: -1%

How did CCN1C(=O)/C(=C\c2nc3ccccc3c(=O)n2CC)c2ccccc21 do in these assays?
TGFb SMAD3 inh: 0%; A549 tox: 5%; Nrf2 block: 0%; HepG2 viability: -12%; Nrf2 ARE act: 14%

How did Clc1cc(Br)ccc1OCCCNCc1ccccc1 do in these assays?
TGFb SMAD3 inh: 11µM*; A549 tox: inconclusive; Nrf2 block: 7%; HepG2 viability: 13µM*; Nrf2 ARE act: 5%

What do the screens show for `CCOC(=O)[C@H]1[C@H]2COc3ccc(Cl)cc3[C@@H]2N2C(=O)CN(Cc3ccccc3)C(=O)[C@@]12C`?
TGFb SMAD3 inh: 1%; A549 tox: 0%; Nrf2 block: 4%; HepG2 viability: -18%; Nrf2 ARE act: 0%

Results for COc1ccc(C2CC(c3cccc(Br)c3)=NN2c2ccc(S(N)(=O)=O)cc2)cc1 (configuration not stated) ?
TGFb SMAD3 inh: inconclusive; A549 tox: 5%; Nrf2 block: inconclusive; HepG2 viability: -117%; Nrf2 ARE act: -3%

What do the screens show for `O=C(Cn1c(C(F)(F)F)nc2ccccc21)c1ccccc1`?
TGFb SMAD3 inh: -3%; A549 tox: -7%; Nrf2 block: 21µM*; HepG2 viability: 12%; Nrf2 ARE act: 0%

Results for COc1ccc(/C=C/C(=O)NCc2cn(C)nc2C)cc1COc1ccc(Br)cc1 ?
TGFb SMAD3 inh: -3%; A549 tox: -24%; Nrf2 block: 18µM*; HepG2 viability: -21%; Nrf2 ARE act: 0%

Results for COCCNc1oc(/C=C/c2ccccc2)nc1C#N ?
TGFb SMAD3 inh: 15%; A549 tox: -5%; Nrf2 block: inconclusive; HepG2 viability: 6%; Nrf2 ARE act: 2%

What do the screens show for `C[C@H]1CN=C2N(CCNC(=O)CCC3CCCCC3)[C@H](Cc3ccc(O)cc3)CN21`?
TGFb SMAD3 inh: -1%; A549 tox: 9%; Nrf2 block: 12%; HepG2 viability: -18%; Nrf2 ARE act: -1%

How did O=C(Oc1nsnc1N1CCCCC1)N1CCOCC1 do in these assays?
TGFb SMAD3 inh: -9%; A549 tox: 0%; Nrf2 block: 0%; HepG2 viability: -2%; Nrf2 ARE act: 0%

What do the screens show for `CCN(C(=O)COC(=O)c1ccccc1Cc1ccccc1)C1CCS(=O)(=O)C1` (configuration not stated)?
TGFb SMAD3 inh: 18%; A549 tox: 2%; Nrf2 block: 14%; HepG2 viability: 4%; Nrf2 ARE act: -1%

Results for O=C(CCl)N(CCc1ccccc1)CCc1ccccc1 ?
TGFb SMAD3 inh: inconclusive; A549 tox: 0%; Nrf2 block: 2%; HepG2 viability: 18µM*; Nrf2 ARE act: -2%

How did COC(=O)c1c(C)oc2ccc(N(C(=O)c3ccncc3)S(=O)(=O)c3cc(C)ccc3C)cc12 do in these assays?
TGFb SMAD3 inh: 1%; A549 tox: -11%; Nrf2 block: inconclusive; HepG2 viability: -9%; Nrf2 ARE act: -1%
